Experimental data: ChEMBL document CHEMBL4513216, “Probing the Open Global Health Chemical Diversity Library for Multistage-Active Starting Points for Next-Generation Antimalarials” (ACS Infect Dis, 2020)
The campaign covered roughly 65,000 compounds. About 2,100 (3.2%) showed an effect of 50% or more. The median lay at about -52%. This is one part of a sample in which strong results are shown more often than they occur.

Each compound was assayed on Plasmodium falciparum (assay: Screen against P. falciparum Asexual Blood Stage (ABS), at 5uM). Conditions: tested at 5 uM.
Assay type: functional, Dd2

Row | Structure (SMILES) | INHIBITION
1 | Cc1cc(O)ncc1NS(=O)(=O)c1cccc(F)c1F | -123%
2 | c1coc(CN2CC[C@H]3O[C@@H](COCC4CC4)CC[C@H]32)c1 | -93.2%
3 | c1ccc(-c2nc3c(c(NCCn4cccc4)n2)CCNCC3)nc1 | -0.552%
4 | Cc1ccc(CN2CC[C@@H]3OCCN(Cc4ccncc4)[C@H]3CC2)s1 | 34.9%
5 | O=C(C1CCCC1)N1CCCC(c2cccc(-n3ccnc3)n2)C1 (configuration not stated) | -46.4%
6 | Cc1ccc(OCC(O)CN2CCC(Cn3cc(C)cn3)CC2)cc1 (configuration not stated) | -93.6%
7 | O=C(CN1CCC(C(=O)c2cc(F)ccc2F)CC1)NC1CCCC1 | -63.8%
8 | Cc1c[nH]c(C2CCCN(C(=O)CCc3c(C)n[nH]c3C)C2)n1 (configuration not stated) | -98.1%
9 | Cc1nc(C(=O)N(C)CC2CCCO2)nn1-c1ccccc1C(C)C (configuration not stated) | -143%
10 | CN(C)CC(=O)N1C[C@@H]2CC[C@H](Oc3ccccc3)[C@@H]2C1 | 61.8%
11 | O=C(CN1CCOc2ccc(Cl)cc21)NCCCn1ccnc1 | -30.7%
12 | CC(=O)NCC(=O)Nc1cc(C)n(-c2ccc(Cl)cc2Cl)n1 | -97%
13 | CCC[C@H]1CN(S(=O)(=O)c2cc(C)ccc2F)C[C@@H]1N | 52.5%
14 | CCOC(=O)N1CCCC2(CCN(Cc3ccccc3C#N)C2)C1 (configuration not stated) | -71.9%
15 | CCN1CCN(C(=O)CCc2c(C)noc2Cl)CC1 | 1.06%
16 | CCN1CCN(S(=O)(=O)c2cc(C)c(Cl)cc2C)CC1 | 19.7%
17 | Cn1ccnc1CN1CCN(Cc2ccncc2)[C@@H]2CS(=O)(=O)C[C@@H]21 | -33.9%
18 | CNC(=O)c1cccc(CNC(C)c2cc(Cl)ccc2OC)c1 (configuration not stated) | -5.94%
19 | N#Cc1ccc(C(=O)N2CCn3cc(CN4CCCCC4)nc3C2)cc1 | -96.9%
20 | OC[C@H]1CN(C2Cc3ccccc3C2)C[C@H]1CN1CCC(O)CC1 | 15.1%
21 | Cc1cc2n(n1)CC(CNCc1cnn(-c3ccccc3)c1)CN2 (configuration not stated) | -71.4%
22 | CN1CCN(Cc2ccccc2CNC(=O)c2cc(Cl)ccc2F)CC1 | 66.5%

Row | Structure (SMILES) | INHIBITION
23 | CN(C)CC1CSCCCN1C(=O)c1ccc(-n2cccc2)cc1 (configuration not stated) | 63%
24 | COc1c(CNCc2ccccc2CO)c(C)nn1C | -2.62%
25 | OCc1ccccc1CNCC1CNc2ccnn2C1 (configuration not stated) | 2.15%
26 | CO[C@H]1CCN(S(=O)(=O)c2cn(C)cn2)[C@H]1Cc1cccnc1 | -8.09%
27 | Cn1cc(N2C[C@@H]3CN(CC4CCOCC4)C[C@@H]3C2=O)cn1 | -67.1%
28 | CCCc1cc(N2CCC(NCC3(O)CCN(C)CC3)CC2)nc(C)n1 | 51.2%
29 | COCCN1CCN(CCCS(=O)(=O)c2ccccc2)CC1C (configuration not stated) | -121%
30 | CS(=O)(=O)N1CCC2(CCN(C(=O)c3cccnc3)CC2)C1 | -35.5%
31 | Clc1cccc(CNc2cnn(CCN3CCCCC3)c2)c1 | 53.3%
32 | Cc1nn(C)c(N2CCOCC2)c1CNCc1nccs1 | -58.2%
33 | CCc1ccc2nc(C)cc(C(=O)N[C@@H]3CNC[C@H]3O)c2c1 | -22%
34 | Cn1nccc1C(=O)N1CC[C@]2(C[C@H](OCc3ccccn3)CO2)C1 | -58%
35 | c1cnc(NCc2noc3c2CN(CCN2CCCC2)CC3)nc1 | -63.3%
36 | Cc1ccc(CN(CCN(C)C)Cc2ncc[nH]2)s1 | -73.3%
37 | CN(C)C1CCC2(CCN(Cc3nccn3C)CC2)c2ccccc21 (configuration not stated) | 24.3%
38 | NCCCNS(=O)(=O)Cc1ccc(Br)cc1 | -29.3%
39 | Cc1ccc(CN2Cc3c(C(=O)N(C)C)nn(C)c3C2)s1 | -70.8%
40 | CCN1CCCC(CNC(=O)CCc2ccc(OC)c(F)c2)C1 (configuration not stated) | -71.6%
41 | Cc1ccc(OC2(C(=O)NC(C)c3csc(C)n3)CCNCC2)cc1 (configuration not stated) | 11.3%
42 | Cc1nc(C)n(CC2CCCN2Cc2nc(C)c3ccccc3n2)n1 (configuration not stated) | 55%
43 | Cc1ccc(C(C)N(C)Cc2nc3c(cnn3C)c(=O)[nH]2)cc1 (configuration not stated) | -137%
44 | O=C(c1csc(I)c1)N1CCc2c(ncn2C2CC2)C1 | -41.85%

Row | Structure (SMILES) | INHIBITION
45 | CNC(=O)C1Cn2ccnc2C2(CCN(Cc3nccs3)CC2)O1 (configuration not stated) | -118%
46 | CN(Cc1ccco1)[C@@H]1CN(Cc2nccs2)C[C@@H]2CCCO[C@@H]21 | 31.1%
47 | CCCc1nccn1-c1cccc(CN2CCCC2)c1 | 53.1%
48 | CN(C)CCN1C(=O)CCC12CCCN(C(=O)CC1CC1)CC2 (configuration not stated) | -26.4%
49 | CSC1=Nc2c(cnn2-c2ccc(C)cc2)C2=NCCCN12 | 53.5%
50 | CN(Cc1cccnc1)Cc1cncc2c1CCN(c1ccccn1)C2 | -26.1%
51 | Cc1nc2ccccc2nc1CN1CCCC1Cn1cccn1 (configuration not stated) | 69.3%
52 | c1ncc(-c2ccc(C3CNCCO3)nc2)cn1 (configuration not stated) | -94.8%
53 | N#CCCNC(=O)CN1CC(n2cccn2)C1 | -21.3%
54 | O=C1CC[C@H]2[C@H](CCN2S(=O)(=O)C2CC2)N1CCN1CCCC1 | -109%
55 | Nc1nccnc1CC1CCCN(Cc2ccnc3ccccc23)C1 (configuration not stated) | -53.7%
56 | CCOc1ccccc1C1CCCN1 (configuration not stated) | -8.92%
57 | Cc1cccc(CNc2cc(C3CCCNC3)ccn2)n1 (configuration not stated) | -46.7%
58 | Cc1ccc(-n2ncc(C(=O)NC3CCCCC3)c2N)cc1 | -125%
59 | O=C1CC2(CCCCN2C(=O)c2ccco2)CN1c1cccnc1 (configuration not stated) | -138%
60 | COc1c(CNCc2ccnc(N3CCCC3)c2)c(C)nn1C | -64.4%
61 | Cc1ccc(N[C@@H]2CN(Cc3cc(C)on3)C[C@@H]3CCCO[C@@H]32)nn1 | -84.9%
62 | CCN1CC(C)(C)CN(C(=O)CCc2ccccc2)CC1=O | -37%
63 | COc1cccc(N2CCN(CCC(=O)NC3CCCCC3)CC2)c1 | -28.7%
64 | O=S(=O)(N1CCCC1)N1C[C@@H](c2cccc(F)c2)[C@@H]2NCCCCC[C@H]21 | 25.3%
65 | CNS(=O)(=O)CCCN1CCCCCC1c1ccc(C)o1 (configuration not stated) | 10.3%
66 | COc1cccnc1-c1ccc(F)c2c1OC(CN)C2 (configuration not stated) | 59.3%

Row | Structure (SMILES) | INHIBITION
67 | COc1cccc(Cn2c(C3CCNCC3)cc3cccnc32)c1 | 66.1%
68 | NC(=O)c1cc(C2CCCN(CCOc3ccc(F)cc3)C2)n[nH]1 (configuration not stated) | 52.4%
69 | Cc1nn(C)c(N2CCOCC2)c1CNCc1ccc(CO)c(F)c1 | -77.5%
70 | COc1cccc(-c2n[nH]cc2CNCC2CCS(=O)(=O)C2)c1 (configuration not stated) | -48.5%
71 | CCNC(=O)[C@@H]1C[C@@H](N)CN1Cc1ccc(Sc2ccc(C)cc2)o1 | 63.9%
72 | CC(C)NC(=O)N1CCC2(CC1)C(=O)NCCN2Cc1ccccc1 | -105%
73 | Cc1csc(N2CCCN(C(=O)C3(C#N)CCCC3)CC2)n1 | 63%
74 | CCc1nn(-c2cc(Oc3cc(C)ccc3C)ncn2)c(N)c1C#N | -64%
75 | COc1ccccc1N1CCC(CNCc2cccc(O)c2)C1 (configuration not stated) | 56.8%
76 | Cc1cc2n(n1)CC(CNCc1ccc(-n3cccn3)cc1)CN2 (configuration not stated) | 53.4%
77 | COc1ccc(-c2csc3c2c(N)nc(=O)n3CC(N)=O)cc1 | -61.4%
78 | CN(C)C(C(=O)NCC1(N(C)C)CCOCC1)c1ccccc1F (configuration not stated) | -6.85%
79 | O=C(NCc1cccnc1-n1cncn1)c1ccncc1 | -55.2%
80 | O=C(NCCN1CCCC1)c1cc2c(s1)CCN2c1ncccn1 | -36.4%
81 | CC(=O)NCC(=O)N1CCC(C2CCN(Cc3ccc(Cl)cc3)C2)CC1 (configuration not stated) | 5.47%
82 | CN(Cc1ccccc1)c1ncccc1CNC1CCCC1 | 65.6%
83 | CC(NCCCN1CCCC1=O)c1ccc(F)cc1N(C)C (configuration not stated) | -24.45%
84 | CN(Cc1ccccc1)CC(O)Cn1cnc2ccccc2c1=O (configuration not stated) | -2.56%
85 | CS(=O)(=O)N1Cc2cnn(CC3CC3)c2C(COCC2CC2)C1 (configuration not stated) | -13.5%
86 | COc1c(CNC2CCOc3c(Cl)cccc32)c(C)nn1C (configuration not stated) | 10.1%
87 | COCC(=O)N1CCc2ccccc2C12CCNCC2 | -52%
88 | O=C(O)Cn1nc(C2CC2)c2c(-c3cccs3)ccnc21 | -7.45%

Row | Structure (SMILES) | INHIBITION
89 | O=C(NCCc1cccs1)[C@H]1CO[C@H]2CCN(C3CCC3)C[C@H]2C1 | -9.07%
90 | CN(Cc1cn2c(n1)CN(C1CCOCC1)CC2)Cc1ccco1 | -29.2%
91 | CCOCc1nn(CC2CC2)c2c1CN(Cc1cccs1)CC2 | -70.5%
92 | CCOCC1CN(C(=O)c2cccn2C)Cc2cnn(CC3CC3)c21 (configuration not stated) | 57.8%
93 | Cn1c(CN2CC[C@](C)(O)C(C)(C)C2)cc2ccccc21 | -28.6%
94 | CC(=O)N1CCCC1c1ccnc(Nc2cncnc2)n1 (configuration not stated) | -101%
95 | CCOCc1cncc2c1CCN(C(=O)c1cscn1)C2 | -43.3%
96 | CCS(=O)(=O)CCNc1nc(C2CCCC2)nc2c1cnn2C | -115%
97 | CCN1CCC2(CC1)CN(C(=O)c1cccnc1)c1ccc(Cl)cc12 | 13.4%
98 | COc1cc(CN2CCCC2)ccc1Oc1ccc2c(c1)CC(CN)O2 (configuration not stated) | 59.8%
99 | CN1CCN(C2CCN(CCOc3cccc(Cl)c3)CC2)C1=O | -9.24%
100 | CCN(Cc1cc(Cl)ccc1OC)Cc1ncnn1CC | -33.4%
101 | Cc1ccc(CN2CCC3(CC2)NC(=O)CC3c2ccccc2)s1 (configuration not stated) | 53.7%
102 | COc1ncccc1CN1C[C@@H]2COC[C@]2(COc2cccnc2)C1 | -33.8%
103 | Cc1noc(C)c1CN1C[C@@H]2CCCO[C@@H]2[C@H](Nc2ccccn2)C1 | -37.5%
104 | N[C@H]1CN(C(=O)c2cnc3cc(Cl)ccc3c2O)C[C@@H]1C1CC1 | -22.9%
105 | O=C(Nc1ccnc(OC2CCOC2)c1)c1ccccc1Cl (configuration not stated) | -34.1%
106 | CC(C)c1ccc(O)c(C(=O)NCc2cc[nH]n2)c1 | -97.2%
107 | O=S(=O)(c1ccc(-c2cnco2)cc1)N1CCCC(O)(CO)CC1 (configuration not stated) | -40.8%
